# Measured values taken from PubChem BioAssay AID430 (Sanford-Burnham Center for Chemical Genomics, 2006).
# Screen size: about 63,000 compounds; about 1,100 (1.7%) were called active. Only a selection was taken, and actives are over-represented in it overall. Measured potencies and affinities stand elsewhere. A number with no mark means an inactive call. Rule as the data show it: active = cytotoxicity above about 50%; inactive = the rest.
# Assay: HPDE-C7 pancreatic duct cell viability loss – fluorescence, HTS (AID 430);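 also: cells exposed to compound for 48 hours before viability readout; 0% = vehicle and 100% = reference cytotoxic drug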
# Conditions: HPDE-C7 pancreatic duct cells viability, at 10 µM, stronger effect = higher value
row,Compound,cytotoxicity
1,COc1ccc(-n2c(Cc3cccn3C)nnc2SCC(=O)Nc2ccccc2F)cc1,-11.2%
2,Cc1cc(-c2csc(N)n2)c(C)n1CCc1ccccc1,78.3% (active)
3,O=C(O)c1cccc(Nc2nc(N3CCOCC3)nc(N3CCOCC3)n2)c1,-10%
4,O=C1c2ccccc2C(=O)N1CCCc1nc(-c2cccnc2)no1,6.9%
5,CC(C)N(Cc1ccccc1)S(=O)(=O)N(C)C,-7.9%
6,CC1(C)CC(=O)c2cnn(-c3nc4ccccc4[nH]3)c2C1,-0.3%
7,O=C(Nc1ccc2oc(-c3ccccc3F)nc2c1)c1ccc2c(c1)OCCO2,46.2%
8,Cc1ccc2[nH]c(=O)c(CN(Cc3ccccc3)Cc3nnnn3C3CCCC3)cc2c1,39.3%
9,O=C(c1cc(-c2cccs2)on1)N1CCOCC1,-1.4%
10,Cn1c(=O)c(-c2ccccc2)nn2c3ccccc3nc12,-4.7%
11,COc1cccc(N2CCN(Cc3nc4ccccc4c(=O)[nH]3)CC2)c1,-2.6%
12,COc1ccc(S(=O)(=O)C(C#N)c2nc3ccccc3nc2N2CCCCC2)cc1 (stereo not drawn),-10.2%
13,CCOc1ccc(C(=O)COC(=O)CC)cc1,-1.4%
14,CCCCc1cc(=O)oc2cc(C)c(CN3CCCC3)c(O)c12,-12.4%
15,COCCn1c(SCC(=O)N2CCCC2)nnc1-c1ccoc1C,5.7%
16,O=C(C1=C(O)C(=O)N(CCN2CCOCC2)C1c1cccs1)c1cc2ccccc2o1 (stereo not drawn),-34.2%
17,COc1ccc2c(C)nc(Nc3nc(C)cc(C)n3)nc2c1,-4.7%
18,O=S(=O)(Nc1cccc2ncccc12)c1cccs1,45.6%
19,O=S(=O)(Nc1ccc2c(c1)nc1n2CCN(Cc2ccccc2)C1)c1ccc(Cl)cc1,68.2% (active)
20,O=S(=O)(c1cccc2cccnc12)N1CCc2ccccc21,-5.3%
21,O=C(O)c1cc(S(=O)(=O)N2CCCCCC2)ccc1Cl,-1.3%
22,O=C(Nc1ccc(N2CCN(C(=O)c3ccccc3)CC2)cc1)c1ccc(Br)o1,-3.2%
23,Cn1c(N)c(C(=O)COC(=O)C2(c3ccccc3F)CCCC2)c(=O)n(C)c1=O,-7%
24,COC(=O)C1=C(C)NC(C)=C(C(=O)OC)C1c1ccc(OC(=O)c2ccco2)cc1,-0.4%
25,CC(C(=O)Nc1sccc1C(N)=O)N1C(=O)C2CC=CCC2C1=O (stereo not drawn),-1.9%
26,O=C(c1ccco1)N1CCN(c2nc(C3CC3)nc3sc4c(c23)CCCC4)CC1,53.5% (active)
27,COc1ccccc1Nc1nc2ccccc2n1C,-9%
28,O=C(CN1CCN(c2ccccn2)CC1)N1c2ccccc2Sc2ccc(C(F)(F)F)cc21,22.1%
